Our source for the sensor-assay potency score (higher = more potent) values is the OligoGym collection.
Note: reference of the scale not given here.

The target of the first assay is SPOCK1. Put plainly: pooled miR-30 sensor sort-seq; sequence = guide strand. The conditions noted are these: shRNA.
ATATTCTAGGTCATCCAGCAGG displayed a sensor-assay potency score (higher = more potent) of -0.735. In turn, TCCAACTTGTTGAACATCCAGC displayed a sensor-assay potency score (higher = more potent) of -1.54. The sequence TTCATATTCTAGGTCATCCAGC came in with a sensor-assay potency score (higher = more potent) of -0.469.

The next assay concerns the target SPOPL. The description is as above. The following applies: shRNA.
TATTTGTATTAGTATGTCCTGA registered a sensor-assay potency score (higher = more potent) of -0.376.

With TTAACCTGTGTGTAACACCAGC, the sensor-assay potency score (higher = more potent) is -0.559.

As to TAAAAACTGGAGATCGAGCTGC, the sensor-assay potency score (higher = more potent) amounted to 0.265. On the same count and under the same terms, with TCGCACATGACCTTCAGCCGTT the figure was -0.42; with TGTCGAAGTACACTGCACCTAT, -0.0442.

As to TGTAACACCAGCTTTCTGCTAT, the sensor-assay potency score (higher = more potent) turned out to be 0.257.

Turning to TACTACTTTAACCTGTGTGTAA, the sensor-assay potency score (higher = more potent) is -0.323. TTTTGCTCGAACTTCACTTTTG came in with a sensor-assay potency score (higher = more potent) of -1.29. As to TTCTTCGCACATGACCTTCAGC, the sensor-assay potency score (higher = more potent) was -0.607.

On to TTTACTACTTTAACCTGTGTGT, for which the sensor-assay potency score (higher = more potent) is -0.00218.

In turn, TTGAACTTTTTAACACTTCACC showed a sensor-assay potency score (higher = more potent) of -1.27. Same read-out and setting: with AAATTTTACTACTTTAACCTGT the figure was 0.191.

In the next assay the target is SPRR2B. The description is as above. The following applies: shRNA.
For TCTTTCTGCTGAAGCTCTGGGA, the sensor-assay potency score (higher = more potent) is -0.772. Sequence ATACTTTGGCTGGCAGGGTGGG returned a sensor-assay potency score (higher = more potent) of -1.37. Same read-out and setting: with TTTGCTATCAGGGAACATCATG the figure was -1.04; with TAAGGGGAAAGAAGCTCCCTAT, -0.405. Take TTGCTATCAGGGAACATCATGG: the sensor-assay potency score (higher = more potent) was -0.524.

In the case of TTGCACAGGTGGTAGAAGCTCA, the sensor-assay potency score (higher = more potent) is -0.478. Still for that read-out and setting: with TATGAATCCATGATAAGCTTTG the figure was -0.839; with TCTGGGAACTGACAAAGCCAAG, -1.68. The same measure, in the same setting: with TCCATGATAAGCTTTGATGAGA the figure was -1.51; with TTCCCAGGCACACAGCTGCAGC, -1.61.

In turn, TTAGAAAGGAAACCTTTTGCTA registered a sensor-assay potency score (higher = more potent) of -0.743.

TGAAGCTCTGGGAACTGACAAA came in with a sensor-assay potency score (higher = more potent) of -1.43.

In the next assay the target is SPSB2. Described as above. The following applies: shRNA.
Sequence TTTGGGGTTCCAACCGTGGCGC yielded a sensor-assay potency score (higher = more potent) of -1.17. In the case of TAGTGGTCAGTCTGCAGCGGGG, the sensor-assay potency score (higher = more potent) was -1.67. Regarding TTGTGGCGCACACACAGGCGGC, the sensor-assay potency score (higher = more potent) was -1.68.

For the sequence TCTCTCTGGCACCTCCAGCTGC, the sensor-assay potency score (higher = more potent) was -1.35.

As for ATGTTCTCTGAACAGTCTTTGG, the sensor-assay potency score (higher = more potent) was -1.78. The sequence TAGCAGACTGTCATAGCCTTGA displayed a sensor-assay potency score (higher = more potent) of -0.29.

Take TTGATTTCCGCAGAGCTTGGGT: the sensor-assay potency score (higher = more potent) is -0.0773. Still for that read-out and setting: with TTGCTCTGATGGTACAGCTTCC the figure was -0.719; with TTGACCTCGATGTTCTCTGAAC, -1.03; with TTGAATAGCCCCTCTTACCCCG, -0.468. TAGCGTAGCCCAGAGTTCCCTC registered a sensor-assay potency score (higher = more potent) of -0.633. For TTCTCTGAACAGTCTTTGGGGT, the sensor-assay potency score (higher = more potent) was -0.466.
